# Assay outcomes (PubChem BioAssay)
# Cardiac RTF inh – cardiac RTF calcium sensitivity inhibitors, primary screen, biochemical, IANBD-TnC fluorescence, EC70 calcium; actives 0.12% (n = 340,000); IANBD-labeled cardiac RTF, Ca2+ fluorescence; inhibition, % at 7.15 µM;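 active = inhibition above the mean inhibition of all tested compounds plus 3 SD, cut at about 17% in these data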;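 also: assay run at fixed EC70 calcium of 1.6 mM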
# LANA DNA inh – inhibitors of KSHV C-LANA binding to DNA, primary screen, biochemical, fluorescence polarization, FAM-LBS DNA, MBP-C-LANA, single point; AID 504423, 2011; actives 0.078% (n = 340,000); Kaposi's sarcoma herpesvirus LANA C-terminal domain (residues 932-1162) DNA binding; inhibition, % at 9 µM;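 active = highest replicate inhibition at or above 60% at 9 µM, even if other replicates fall short; inactive = all replicates below 60% inhibition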;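 also: 0% = neutral control wells and 100% = 4 µM acridine orange control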
# RTF Ca sens act – cardiac RTF calcium sensitivity activators, primary screen, biochemical, IANBD-TnC fluorescence, EC20 calcium. IANBD-labeled TnC RTF fluorescence at EC20 calcium; 0% EC20 calcium, 100% full calcium. activation, % at 7.2 µM. actives 0.24% (n = 340,000). AID 493008, 2010;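 active = activation above the mean over all tested compounds plus 3 SD, cut at about 30% in these data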;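 also: rise in fluorescence read as greater calcium sensitivity of cardiac thin filaments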
# E coli Lon inh – inhibitors of E. coli Lon protease, primary screen, biochemical, fluorescence polarization. actives 0.42% (n = 360,000). AID 602123, 2011. inhibition, % at 7.94 µM. purified E. coli Lon protease; in the data active = inhibition above about 13%, passing the limit was not always enough;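 also: 0% = enzyme with probe and DMSO and 100% = no enzyme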
# Target sequence (P0A9M0 whole entry, looked up): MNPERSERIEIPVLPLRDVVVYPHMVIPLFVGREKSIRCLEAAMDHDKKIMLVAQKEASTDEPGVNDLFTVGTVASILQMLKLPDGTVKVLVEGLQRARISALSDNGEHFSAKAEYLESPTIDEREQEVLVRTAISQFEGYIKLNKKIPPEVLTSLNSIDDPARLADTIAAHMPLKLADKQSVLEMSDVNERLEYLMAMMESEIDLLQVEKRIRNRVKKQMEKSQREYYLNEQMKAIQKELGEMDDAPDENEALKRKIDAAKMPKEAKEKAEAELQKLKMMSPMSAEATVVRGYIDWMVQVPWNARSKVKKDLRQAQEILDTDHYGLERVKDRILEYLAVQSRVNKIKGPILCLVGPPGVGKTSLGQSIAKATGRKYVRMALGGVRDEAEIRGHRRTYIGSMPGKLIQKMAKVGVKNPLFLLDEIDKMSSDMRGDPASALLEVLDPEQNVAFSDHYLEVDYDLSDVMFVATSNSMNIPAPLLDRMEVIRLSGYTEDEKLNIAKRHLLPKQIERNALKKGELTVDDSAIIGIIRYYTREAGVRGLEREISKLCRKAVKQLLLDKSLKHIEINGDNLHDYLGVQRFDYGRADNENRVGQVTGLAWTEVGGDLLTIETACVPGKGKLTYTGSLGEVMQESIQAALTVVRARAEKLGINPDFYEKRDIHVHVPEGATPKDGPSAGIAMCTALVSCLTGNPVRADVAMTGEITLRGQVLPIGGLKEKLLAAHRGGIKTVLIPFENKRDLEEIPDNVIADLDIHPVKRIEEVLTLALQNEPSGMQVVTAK
# Keap1 Nrf2 FP – Keap1-Nrf2 protein-protein interaction inhibitors, primary screen, biochemical, fluorescence polarization, single point | Kelch-like ECH-associated protein 1 (Homo sapiens), Q14145 | Keap1 Kelch-Nrf2 peptide fluorescence polarization, 1536-well | inhibition, % at 9.4 µM | actives 0.15% (n = 340,000) | AID 504523, 2011; in the data active = inhibition above about 12%;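 also: human Keap1 Kelch domain with fluorescein labeled Nrf2 9mer peptide probe; 0% = neutral control wells and 100% = peptide positive control; higher means more block of Keap1 binding to Nrf2 peptide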
# Keap1 TSA – Keap1 Kelch domain binders by thermal stabilisation, dose response, biophysical, thermal shift, RT-PCR instrument, cherry-pick. max delta Tm, degrees C. actives 8% (n = 400). shares compounds with Keap1 Nrf2 FP. delta Tm; stronger effect = higher value. AID 651823, 2012; in the data active = max delta Tm above about 0.48 degrees C
# Sypro dye melt – Sypro Orange dye melt without protein, dose response, artefact control for Keap1-Nrf2 interaction inhibitor project, biochemical, thermal shift counterscreen, cherry-pick; Sypro Orange dye-only thermal melt, no protein, delta Tm; top dose 26 µM; delta Tm, degrees C (no concentration beside the values); shares compounds with Keap1 Nrf2 FP; AID 651858, 2012; 140 tested, under 10 active;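 active = at highest dose tested, delta Tm positive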
# eLon confirm – E. coli Lon protease inhibitor retest, confirmation, biochemical, fluorescence polarization | shares compounds with E coli Lon inh | purified E. coli Lon | actives 31% (n = 1,400) | AID 602230, 2012 | inhibition, % at 7.94 µM; in the data active = inhibition above about 16%;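 also: 0% = enzyme with probe and DMSO and 100% = no enzyme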
# Numbers without * were called inactive; . = not tested or not shown; + = active, no number. Compounds with a hit are over-represented: about 0.82% of the library has one in this group of screens.
SMILES,Cardiac RTF inh,LANA DNA inh,RTF Ca sens act,E coli Lon inh,Keap1 Nrf2 FP,eLon confirm,others
COc1ccc(P2(=O)Nc3ccccc3N2)cc1,-16.7,5.3,17.2,-37.0,-0.9,.,
Cc1ccc2cc(C=C(C#N)C#N)c(Cl)nc2c1,-9.7,27.0,7.6,163.9*,-4.1,82.9*,
COc1ccc2c(c1)NP(=S)(c1ccccc1)N2C (stereo not drawn),-5.1,2.7,4.2,53.0*,-2.5,2.7,
CCCCn1nnnc1C(c1ccnc2ccccc12)N1CCC2(CC1)C(=O)NCN2c1ccccc1 (stereo not drawn),.,.,.,-9.2,.,.,
CCC(c1nnnn1-c1ccc(OC)cc1)N1CCC2(CC1)C(=O)NCN2c1ccccc1 (stereo not drawn),.,.,.,-5.6,.,.,
C[N+]1=C(/C=C/Nc2ccccc2)C(C)(C)c2ccccc21,-10.8,4.0,2.4,-1.2,6.7,.,
O=[N+]([O-])c1ccc(N(CCO)CCO)c2c1no[n+]2[O-],.,.,.,65.8*,.,31.5*,
CCN1/C(=C/C=C/C2=[N+](CC)c3ccccc3C2(C)C)C(C)(C)c2ccccc21,.,.,.,+,.,+,
CNc1ccc2nc3ccccc3[n+](C)c2c1,-1.3,18.3,0.9,94.8*,7.9,106.4*,
COc1ccc(C2=CC(c3ccc4c(c3)OCO4)c3c(c4ccccc4oc3=O)O2)cc1OC (stereo not drawn),-0.8,-1.7,-2.1,4.1,1.2,.,
COC(=O)C1=C(c2cccc(OCc3ccccc3)c2)C[C@@H]2CC[C@H]1N2C(=O)NCc1cc(C)oc1C(F)(F)F,-18.5,-0.5,1.4,26.2*,0.5,-3.5,
CN1C[C@H](CNC(=O)OCc2ccccc2)C[C@@H]2c3cccc4c3c(cn4C)C[C@H]21,-7.7,4.8,3.7,75.8*,-1.4,35.9*,
CN1CC=C2C(C#N)=C(N)C(C#N)(C#N)C(c3ccncc3)C2C1 (stereo not drawn),-20.7,43.2,24.7,57.4*,15.4*,81.1*,Keap1 TSA=-0.15;Sypro dye melt=-26.4
O=C1NCN(c2ccccc2)C12CCN(C(c1cccc3ccccc13)c1nnnn1C1CCCCC1)CC2 (stereo not drawn),.,.,.,-2.5,.,.,
COc1ccc(-n2nnnc2C(c2cccs2)N2CCC3(CC2)C(=O)NCN3c2ccccc2)cc1 (stereo not drawn),.,.,.,-0.6,.,.,
COCCOC(=O)c1c(N)n(Cc2ccco2)c2nc3ccccc3nc12,-35.5,9.0,25.7,15.9*,-6.3,6.7,
CC(C)OC(=O)c1c(N)n(Cc2ccco2)c2nc3ccccc3nc12,-9.1,3.5,4.8,-3.1,0.6,.,
